The panel holds about 79,000 compounds, 15% with a hit somewhere; the sample as a whole holds those more often. A number with no mark means an inactive call. Active and inactive are the calls of the source. Cut-off read from the data, not from the text of the source: active = growth inhibition above about 70%; inactive = the rest. *1 amine or outer side, *2 acyl side, *3 side chain or, on linkers, in order; H or OH if unused. Where a SMILES comes first, the peptide text is derived from it. Bridges are numbered along the chain shown (N, C = ends). Roman numbers before positions name the chains, in order. [ ]: non-standard residue; d: D form. Actinocin(1to9) = Cc1c2oc3c(C)ccc(C(=O)[*:2])c3nc-2c(C(=O)[*:1])c(N)c1=O; NMeV = CN[CH](C(=O)O)C(C)C; Sar = CNCC(=O)O
Key:
[1] = NCI Yeast Anticancer Drug Screen. Data for the rad50 strain (AID 155);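 note: 0% = growth of vehicle-only cultures of the same strain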; conditions: S. cerevisiae rad50 strain growth inhibition, hits give high values
Method in brief: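 DNA repair mutant yeast, compound exposure, growth read-out; inhibition is taken relative to vehicle.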

[2] = NCI Yeast Anticancer Drug Screen. Data for the mec2-1 strain (AID 157); conditions: S. cerevisiae mec2-1 strain, hits give high values
Method in brief: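 Mutant yeast (mec2-1) grown with compound; growth inhibition relative to vehicle control reported.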

[3] = NCI Yeast Anticancer Drug Screen. Data for the sgs1 mgt1 strain (AID 161);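 note: 0% = growth of cultures given vehicle only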; conditions: S. cerevisiae sgs1 mgt1 strain, hits give high values
Method in brief: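 Percent growth inhibition was derived by comparing compound-exposed mutant yeast with vehicle-exposed cultures. The strain carries alterations in DNA damage repair.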

[4] = NCI Yeast Anticancer Drug Screen. Data for the cln2 rad14 strain (AID 165);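 note: 0% = growth equal to vehicle treated cultures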; conditions: S. cerevisiae cln2 rad14 strain, hits give high values
Method in brief: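 Readout is yeast growth inhibition versus vehicle-treated controls, using a strain with cln2 and rad14 alterations exposed to compound.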

[5] = NCI Yeast Anticancer Drug Screen. Data for the bub3 strain (AID 167); conditions: S. cerevisiae bub3 mutant strain, hits give high values
Method in brief: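 In this screen, a yeast mutant lacking normal mitotic checkpoint function is challenged with compound. Relative growth versus vehicle gives the inhibition value.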

[6] = NCI Yeast Anticancer Drug Screen. Data for the mlh1 rad18 strain (AID 175); conditions: S. cerevisiae mlh1 rad18 strain growth inhibition, hits give high values
Method in brief: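 Genetically defined yeast (DNA repair-deficient) exposed to compounds; growth inhibition determined relative to vehicle.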

[7] = at 5.0 µM (retest, dose inferred, filed as 0.5)
[8] = at 50.0 µM (retest, dose inferred, filed as 5.0)

Row | Compound | growth inhibition [1, 7] | growth inhibition [1, 8] | growth inhibition ([1]; at 50.0 µM) | growth inhibition [2, 7] [%] | growth inhibition [2, 8] | growth inhibition ([2]; at 50.0 µM) | growth inhibition [3, 7] | growth inhibition [3, 8] | growth inhibition ([3]; at 50.0 µM) | growth inhibition [4, 7] [%] | growth inhibition [4, 8] | growth inhibition ([4]; at 50.0 µM) | growth inhibition [5, 7] | growth inhibition [5, 8] | growth inhibition ([5]; at 50.0 µM) | growth inhibition [6, 7] | growth inhibition [6, 8] | growth inhibition ([6]; at 50.0 µM)
1 | C=C1C(=O)C2=CC1CCC(=O)C1(C)CCC(OC(C)=O)C(C)(C)C1CC2O (configuration not stated) | 16% | 52% | 82.1% (active) | 10 | 70% (active) | 82.8% (active) | 12% | 46% | 78.7% (active) | 16 | 40% | 65% | 15% | 83% (active) | 87% (active) | 15% | 65% | 73.7% (active)
2 | Oc1c(Cl)cc(Cl)cc1C(c1cc(Cl)cc(Cl)c1O)C(Cl)(Cl)Cl | -2% | 99% (active) | 99% (active) | 0 | 100% (active) | 99.5% (active) | -4% | 99% (active) | 99.5% (active) | -2 | 97% (active) | 98.7% (active) | -2% | 99% (active) | 99.2% (active) | 0% | 99% (active) | 99.2% (active)
3 | CCCCOS(=O)(=O)c1ccccc1 | 7% | -25% | -6% | 10 | 1% | -2.6% | 0% | 1% | 8.95% | 5 | 0% | -23.1% | -23% | -6% | 0.8% | 3% | 1% | 14.2%
4 | COC(=O)c1nc(=S)[nH]c(C(=O)OC)c1C(=O)c1ccc(Cl)c(Cl)c1 | -8% | 98% (active) | 99.5% (active) | -1 | 98% (active) | 99% (active) | 7% | 98% (active) | 99.3% (active) | 4 | 95% (active) | 98.5% (active) | 0% | 98% (active) | 98.2% (active) | 11% | 99% (active) | 99.2% (active)
5 | CC1(C)OC2C(COC(c3ccccc3)(c3ccccc3)c3ccccc3)OC(c3c[nH]c4c(N)ncnc34)C2O1 (configuration not stated) | 9% | 99% (active) | 98.9% (active) | 40 | 99% (active) | 99.1% (active) | -6% | 99% (active) | 99.2% (active) | -20 | 99% (active) | 97.7% (active) | 10% | 99% (active) | 98.8% (active) | 25% | 99% (active) | 98.7% (active)
6 | O=C(/C(Cl)=N/O)c1ccc(-c2ccccc2)cc1 | 8% | 97% (active) | 99.3% (active) | 5 | 98% (active) | 59.4% | 2% | 98% (active) | 95.5% (active) | 15 | 93% (active) | 99.2% (active) | 6% | 97% (active) | 99.7% (active) | 13% | 97% (active) | 99.3% (active)
7 | CC1=CC[C@@H]2[C@@H](CC[C@@]2(C)O)C(C)(C)[C@H]1CC[C@@H]1[C@@]2(C)CCC(=O)C(C)(C)O[C@@H]2CC[C@]1(C)O | 20% | 57% | 74.8% (active) | 13 | 37% | 62.9% | -1% | 78% (active) | 72.2% (active) | 16 | 70% (active) | 55.2% | 10% | 73% (active) | 62.1% | 25% | 62% | 22.9%
8 | CCNc1nnnn1CC | -37% | 1% | -2.5% | -2 | -2% | 2.1% | 0% | 5% | -5.35% | 2 | 4% | 12.3% | -1% | -2% | 22.9% | 6% | 18% | 2.8%
9 | O=S(=O)(O)c1cnccn1 | 0% | -4% | 91.3% (active) | -2 | -3% | 98.3% (active) | -4% | -3% | 87.8% (active) | 0 | 3% | 80.8% (active) | 2% | 6% | 96.9% (active) | 1% | -2% | 80.9% (active)
10 | C/C(=N\NC(=S)N1CC2CCC(CC2)C1)c1ccccn1 | 33% | 65% | 86.7% (active) | 13 | 73% (active) | 89.7% (active) | 26% | 76% (active) | 88.8% (active) | 23 | 81% (active) | 79.1% (active) | 21% | 80% (active) | 88.7% (active) | 25% | 68% | 92.3% (active)
11 | NC(CS/C(Cl)=C/Cl)C(=O)O (configuration not stated) | 48% | 92% (active) | 92.3% (active) | 47 | 96% (active) | 93.8% (active) | 34% | 94% (active) | 93.5% (active) | 41 | 96% (active) | 92.3% (active) | 19% | 94% (active) | 89.4% (active) | 89% (active) | 97% (active) | 97.5% (active)
12 | COc1ccc2c(c1)C(OC)C1c3c(cc4c(c3-2)OCO4)CCN1C (configuration not stated) | 24% | 52% | -23.1% | 14 | 27% | -17.5% | 12% | 28% | -8.75% | 22 | 28% | -1.45% | 28% | 35% | -6.05% | 35% | 53% | 78.3% (active)
13 | COc1cc(/C=C2\SC(=S)N(/C=C/c3nc4ccccc4[nH]c3=O)C2=O)cc(OC)c1OC | -9% | 57% | 8.55% | -10 | 45% | 14.7% | -3% | 24% | 63.1% | -29 | 58% | 34.5% | -8% | 44% | -4.8% | 3% | 42% | 55.1%
14 | S=c1[nH]c2cc(Cl)ccc2s1 | -21% | 64% | 25.2% | -4 | 90% (active) | 42.2% | -6% | 95% (active) | 74.6% (active) | -8 | 93% (active) | -2.15% | -28% | 16% | -4.3% | -12% | 45% | 42.9%
15 | CCCCCCCCCCCCSC(=N)N | 86% (active) | 98% (active) | 51.3% | 21 | 99% (active) | 99% (active) | 84% (active) | 98% (active) | 46.5% | 20 | 98% (active) | 97.2% (active) | 72% (active) | 95% (active) | 98.7% (active) | 49% | 99% (active) | 64.2%
16 | CCC(C)C1NC(=O)C(NC(=O)c2c3nc4c(C(=O)NC5C(=O)NC(C(C)CC)C(=O)N6CCCC6C(=O)N(C)CC(=O)N(C)C(C(C)C)C(=O)OC5C)ccc(C)c4oc-3c(C)c(=O)c2N)C(C)OC(=O)C(C(C)C)N(C)C(=O)CN(C)C(=O)C2CCCN2C1=O (configuration not stated) (I: TIP[Sar][NMeV] / II: TIP[Sar][NMeV]; ester I:1-I:C, II:1-II:C; linker I:N-II:N via Actinocin(1to9); configuration not given here) | 66% | 98% (active) | 91% (active) | 33 | 99% (active) | 93.7% (active) | 32% | 98% (active) | 92.5% (active) | 38 | 97% (active) | 90.7% (active) | 43% | 99% (active) | 92.6% (active) | 67% | 98% (active) | 88.3% (active)
17 | c1ccc(C2NCCNC2c2ccccc2)cc1 (configuration not stated) | 1% | -5% | 2.15% | 0 | -10% | 15% | 0% | -9% | 22.3% | 3 | -6% | -1.8% | 4% | 5% | 55.3% | -3% | -7% | -19.2%
18 | CC(O)C(O)C(O)C(O)C(O)C(=O)NNc1ccccc1 (configuration not stated) | 9% | 75% (active) | 44% | -1 | 37% | 52.6% | 7% | 40% | 63.2% | 10 | 71% (active) | 13.5% | 29% | 91% (active) | 75.6% (active) | 26% | 85% (active) | 83.2% (active)
19 | Cc1cc(I)nc2ccccc12 | 0% | 15% | 68.4% | -1 | 1% | 21.2% | -3% | 8% | 59% | -3 | -18% | -18.4% | -6% | -13% | 26.8% | -2% | -12% | 48.7%
